Reference: PubChem BioAssay (Tox21)
Where “and” joins values, the source holds several entries; their conditions need not be identical. Equal values may be shown once. Records with an inconclusive call do not appear. More than one record can exist for a structure, and the calls need not agree. Calls of active or inactive are those of the source. The call rests on the fitted dose curve.

Assay: qHTS assay for small molecule agonists of the p53 signaling pathway - cell viability (AID 651633); further: nearly all actives have a fitted effect of over 30% in size;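 on activity change, negative = cytotoxicity: p53RE-bla HCT reporter cells with a stable beta-lactamase p53 reporter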
Conditions: p53RE-bla HCT-116 viability, ATP luminescence, 16 h; series mostly up to 83.3 µM; activity change, negative = cytotoxicity: at the top concentration
Description: National Center for Advancing Translational Sciences [NCATS]
NIH Chemical Genomics Center [NCGC]
U.S. Environmental Protection Agency [EPA]
National Institutes of Environmental Health Sciences [NIEHS]
National Toxicology Program [NTP]
U.S. Food and Drug Administration [FDA]
p53, a tumor suppressor protein, is activated following cellular insult, including DNA damage and other cellular stresses. The activation of p53 regulates cell fate by inducing DNA repair, cell cycle arrest, apoptosis, or cellular senescence. The activation of p53, therefore, is a good indicator of DNA damage and other cellular stresses. […] The activation of the reporter gene under culture conditions can be detected by fluorescence intensity. This cell line was used to screen the Tox21 compound library in a 1536-well plate format and to identify agonists that activate the p53 signaling pathway.
Tox21 Assay Protocol Summary:
The p53RE-bla cells were dispensed at 4,000 cells/5 ul/well in 1536-well black wall/clear bottom plates using a Multidrop dispenser. After the assay plates were incubated at a 37 C/5% CO2 incubator for 5 hours, 23 nL of compounds dissolved in DMSO, positive controls or DMSO only was transferred to the assay plate by a pin tool. The plates were incubated at 37 C for 16 hours. After 1 uL of LiveBLAzerTM B/G FRET substrate was added using a Flying Reagent Dispenser, the plates were incubated at room temperature for 2 hours, and fluorescence intensity was measured by an Envision plate reader.
For cell viability readout that measures cytotoxicity, 4 ul/well of CellTiter-Glo reagent was added into the assay plates using a Flying Reagent Dispenser. After 30 min incubation at room temperature, the luminescence intensity in the plates was measured using a ViewLux plate reader.
On the % scale 0 is the no-effect control and ±100 the full control effect; potency means the concentration at half of the fitted maximal effect.

Row | SMILES | Potency | activity change, negative = cytotoxicity
1 | CCCCCCCOC(=O)c1ccc(O)cc1 | inactive and 61.1 µM (active) | –
2 | O=C1NCN(c2ccccc2)C12CCN(CCCC(c1ccc(F)cc1)c1ccc(F)cc1)CC2 | 26.6 µM (active) | –
3 | Nc1cc(Cl)c([N+](=O)[O-])cc1O | – | -8.43% (inactive)
4 | O=C1OC(OC(=O)c2cccnc2Nc2cccc(C(F)(F)F)c2)c2ccccc21 (stereo not given) | – | -12.5% (inactive)
5 | CC1=C(/C=C/C(C)=C/C=C/C(C)=C/C(=O)Nc2ccc(O)cc2)C(C)(C)CCC1 | 29.8 µM (active) and 62.7 µM (active) | –
6 | C=C1C(C)(C)[C@@]2(Cl)C(Cl)[C@]1(Cl)C(Cl)(Cl)C2(Cl)Cl (stereo not given in full) | 67.3 µM (active) | –
7 | CCCC(CC)CCCCCCCN (stereo not given) | – | -7.71% [at 95.3 µM] (inactive)
8 | Clc1ccc(C(c2ccccc2Cl)C(Cl)Cl)cc1 (stereo not given) | 23.7 µM (active) | –
9 | C[C@H]1O[C@@H](O[C@H]2[C@@H](O)C[C@H](O[C@H]3[C@@H](O)C[C@H](O[C@H]4CC[C@@]5(C)[C@H](CC[C@@H]6[C@@H]5C[C@@H](O)[C@]5(C)[C@@H](C7=CC(=O)OC7)CC[C@]65O)C4)O[C@@H]3C)O[C@@H]2C)C[C@H](O)[C@@H]1O | 94.4 nM (active) and 13.7 nM (active) and 30.3 nM (active) | –
10 | CN1CCN(C2Cc3ccccc3Sc3ccc(Cl)cc32)CC1 (stereo not given) | 29.8 µM (active) | –
11 | Cc1ccc2ccc3cccc4ccc1c2c34 | – | 5.43% (inactive)
12 | CN(C)c1ccc(N=NS(=O)(=O)O)cc1 | – | -15.2% (inactive)
13 | S=C(SSSSSSC(=S)N1CCCCC1)N1CCCCC1 | – | -4.99% [at 39.1 µM] (inactive)
14 | Cc1cccc(C)c1NC(=O)CN1CCN(CCCC(c2ccc(F)cc2)c2ccc(F)cc2)CC1 | – | -12.1% [at 39.1 µM] (inactive)
15 | COC(=O)CC(C)CCC=C(C)C (stereo not given) | – | -16.7% (inactive)
16 | COc1ccc2sc(C(=O)Nc3nnn[nH]3)c(OC(C)C)c2c1 | 24.2 µM (active) | –
17 | Cc1cn[nH]c1 | – | 19.6% (inactive)
18 | O=C(Nc1ccc(Cl)cc1)Nc1ccc(Cl)c(C(F)(F)F)c1 | 26.6 µM (active) | –
19 | Cc1c(C)n(Cc2ccccc2)c2ccc(C(=O)OCCN(C)C)cc12 | – | -15.6% (inactive)
20 | CCNc1nc(NC(C)CC)nc(OC)n1 (stereo not given) | – | 8.8% (inactive)

Row | SMILES | Potency | activity change, negative = cytotoxicity
21 | C[C@@H]1CC[C@H]2C(C)(C)[C@H]3C[C@@]12CC[C@@]3(C)O | – | -24.8% (inactive)
22 | CCCCCCC(C)Nc1ccc(Nc2ccccc2)cc1 (stereo not given) | 54.5 µM (active) | –
23 | O=Nc1ccc(NO)cc1 | – | 31.1% [at 95.3 µM] (inactive)
24 | CCC(=O)OCCc1ccccc1 | – | 10.9% (inactive)
25 | N#CSCSc1nc2ccccc2s1 | 21.7 µM (active) | –
26 | S=P(N1CC1)(N1CC1)N1CC1 | inactive | –
27 | O=C(O)c1cccc(Cl)n1 | – | 19.9% (inactive)
28 | Cc1cccc(Br)c1 | – | 8.35% [at 95.3 µM] (inactive)
29 | CCCCCCCCCCCC(=O)N(CC)CC | – | -8.65% (inactive)
30 | C=CC(C)(CCC=C(C)C)OC(=O)/C=C/c1ccccc1 (stereo not given) | – | 14.4% (inactive)
31 | Cc1oc(-c2ccccc2)nc1CCOc1ccc(C[C@H](Nc2ccccc2C(=O)c2ccccc2)C(=O)O)cc1 | 21.7 µM (active) | –
32 | CCN(CC)CCCN(c1ccccc1)C1Cc2ccccc2C1 | 13.3 µM (active) | –
33 | Brc1ccccc1-c1ccccc1 | – | -19.9% (inactive)
34 | CCCCCCCC/C=C\CCCCCCCC(=O)OCCOC(=O)CCCCCCC/C=C\CCCCCCCC | – | 5.8% [at 95.3 µM] (inactive)
35 | Cc1c(C(=O)O)cccc1[N+](=O)[O-] | – | -18.1% [at 95.3 µM] (inactive)
36 | c1ccc(Nc2cccc3ccccc23)cc1 | – | -23.5% (inactive)
37 | [O]=[Zr] | – | -26% (inactive)
38 | C[C@]12CC[C@H]3C(=CCc4cc(O)ccc43)[C@@H]1CCC2=O | – | -10.7% (inactive)
39 | COC(=O)NCCC[Si](OC)(OC)OC | – | 20.3% (inactive)
40 | Nc1ccc2cc3ccc(N)cc3nc2c1 | inactive | –
